# Experimental data as given in PubChem BioAssay.
# Calls of active or inactive are those of the source.
# Tests used:
# [1] = binders of probe aFSTL3 on microarray, primary screen, stem cell growth factor project, biochemical, small-molecule microarray, fluorescence 635/667 (AID 1064); conditions: higher = more signal;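 further: measures binding of the biotinylated anti-FSTL3 antibody to printed compounds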
# [2] = binders from COS7 lysate, DM2A8 probe, primary screen, torsin A project, cell lysate, small-molecule microarray, fluorescence 635/667 (AID 1065); conditions: higher = more signal, COS7 lysate expressing mutant human TOR1A
# [3] = binders of probe aFGF2 on microarray, primary screen, stem cell growth factor project, biochemical, small-molecule microarray, fluorescence 635/667 (AID 1067); conditions: higher = more signal;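 further: measures binding of biotinylated aFGF2 protein to printed compounds on slides; z-score merges feature fluorescence and signal-to-noise across triplicate slides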
# [4] = binders of probe aFGF10 on microarray, primary screen, stem cell growth factor project, biochemical, small-molecule microarray, fluorescence 635/667 (AID 1071); conditions: higher = more signal;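 further: score merges 667 nm spot intensity and signal to noise from triplicate slides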
# [5] = target: Neurogenic locus notch homolog protein 2 (Homo sapiens) (UniProt Q04721); experiment: Notch2 binders on small-molecule microarrays, primary screen, biochemical, small-molecule microarray, 635 nm fluorescence, stem cell growth factors (AID 1073); conditions: Notch2 binding, higher = more signal
# [6] = target: Pro-neuregulin-1, membrane-bound isoform (Homo sapiens) (UniProt Q02297); experiment: NRG1 binders on small-molecule microarrays, primary screen, psychiatric disease protein project, biochemical, small-molecule microarray, fluorescence 635/667 (AID 1075); conditions: NRG1 binding, 635 nm fluorescence, higher = more signal;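 further: score combines 667 nm spot fluorescence with signal to noise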
# [7] = system: Neuregulin-1 EGF-like domain; experiment: binders of neuregulin-1 EGF-like domain, primary screen, biochemical, small-molecule microarray, 635 nm fluorescence (AID 1081); conditions: small-molecule microarray binding, higher = more signal;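 further: binding of the protein to compounds printed on small-molecule microarray slides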
# [8] = FRG1 promoter luciferase signal modulators, primary screen, FRG1 inhibition for FSHD, cell-based, C2C12 myotubes, firefly/Renilla luciferase, luminescence (AID 1084); conditions: higher = more signal, called active from +8 up or from −8 down
# [9] = binders of probe aFST on microarray, primary screen, stem cell growth factor project, biochemical, small-molecule microarray, fluorescence 635/667 (AID 1086); conditions: higher = more signal;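 further: score merges 667 nm fluorescence with signal-to-noise of each printed compound spot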
# [10] = binders of probe aHhip on microarray, primary screen, stem cell growth factor project, biochemical, small-molecule microarray, fluorescence 635/667 (AID 1087); conditions: higher = more signal;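 further: score merges spot fluorescence at 667nm with spot signal to noise ratio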
# Chain of Pro-neuregulin-1, membrane-bound isoform (Homo sapiens) (Q02297 whole entry, looked up, the tested form may be a part, canonical isoform): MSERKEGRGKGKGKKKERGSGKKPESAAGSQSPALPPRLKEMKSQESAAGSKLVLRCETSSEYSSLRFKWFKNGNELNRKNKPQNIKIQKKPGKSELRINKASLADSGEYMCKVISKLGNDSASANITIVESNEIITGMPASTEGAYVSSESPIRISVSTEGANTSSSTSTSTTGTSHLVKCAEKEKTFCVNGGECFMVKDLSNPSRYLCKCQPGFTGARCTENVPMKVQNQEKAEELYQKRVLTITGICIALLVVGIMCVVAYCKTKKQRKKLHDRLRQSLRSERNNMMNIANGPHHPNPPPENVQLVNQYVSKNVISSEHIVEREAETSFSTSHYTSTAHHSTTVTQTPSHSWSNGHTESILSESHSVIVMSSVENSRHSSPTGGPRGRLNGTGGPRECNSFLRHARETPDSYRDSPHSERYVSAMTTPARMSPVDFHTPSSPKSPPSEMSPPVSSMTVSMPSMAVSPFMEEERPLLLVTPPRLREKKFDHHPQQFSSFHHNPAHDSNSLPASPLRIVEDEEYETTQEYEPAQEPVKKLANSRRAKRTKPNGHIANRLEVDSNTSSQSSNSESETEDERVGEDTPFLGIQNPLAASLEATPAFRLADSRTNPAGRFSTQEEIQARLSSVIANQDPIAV
# Chain of Neurogenic locus notch homolog protein 2 (Homo sapiens) (Q04721 whole entry, looked up, canonical isoform): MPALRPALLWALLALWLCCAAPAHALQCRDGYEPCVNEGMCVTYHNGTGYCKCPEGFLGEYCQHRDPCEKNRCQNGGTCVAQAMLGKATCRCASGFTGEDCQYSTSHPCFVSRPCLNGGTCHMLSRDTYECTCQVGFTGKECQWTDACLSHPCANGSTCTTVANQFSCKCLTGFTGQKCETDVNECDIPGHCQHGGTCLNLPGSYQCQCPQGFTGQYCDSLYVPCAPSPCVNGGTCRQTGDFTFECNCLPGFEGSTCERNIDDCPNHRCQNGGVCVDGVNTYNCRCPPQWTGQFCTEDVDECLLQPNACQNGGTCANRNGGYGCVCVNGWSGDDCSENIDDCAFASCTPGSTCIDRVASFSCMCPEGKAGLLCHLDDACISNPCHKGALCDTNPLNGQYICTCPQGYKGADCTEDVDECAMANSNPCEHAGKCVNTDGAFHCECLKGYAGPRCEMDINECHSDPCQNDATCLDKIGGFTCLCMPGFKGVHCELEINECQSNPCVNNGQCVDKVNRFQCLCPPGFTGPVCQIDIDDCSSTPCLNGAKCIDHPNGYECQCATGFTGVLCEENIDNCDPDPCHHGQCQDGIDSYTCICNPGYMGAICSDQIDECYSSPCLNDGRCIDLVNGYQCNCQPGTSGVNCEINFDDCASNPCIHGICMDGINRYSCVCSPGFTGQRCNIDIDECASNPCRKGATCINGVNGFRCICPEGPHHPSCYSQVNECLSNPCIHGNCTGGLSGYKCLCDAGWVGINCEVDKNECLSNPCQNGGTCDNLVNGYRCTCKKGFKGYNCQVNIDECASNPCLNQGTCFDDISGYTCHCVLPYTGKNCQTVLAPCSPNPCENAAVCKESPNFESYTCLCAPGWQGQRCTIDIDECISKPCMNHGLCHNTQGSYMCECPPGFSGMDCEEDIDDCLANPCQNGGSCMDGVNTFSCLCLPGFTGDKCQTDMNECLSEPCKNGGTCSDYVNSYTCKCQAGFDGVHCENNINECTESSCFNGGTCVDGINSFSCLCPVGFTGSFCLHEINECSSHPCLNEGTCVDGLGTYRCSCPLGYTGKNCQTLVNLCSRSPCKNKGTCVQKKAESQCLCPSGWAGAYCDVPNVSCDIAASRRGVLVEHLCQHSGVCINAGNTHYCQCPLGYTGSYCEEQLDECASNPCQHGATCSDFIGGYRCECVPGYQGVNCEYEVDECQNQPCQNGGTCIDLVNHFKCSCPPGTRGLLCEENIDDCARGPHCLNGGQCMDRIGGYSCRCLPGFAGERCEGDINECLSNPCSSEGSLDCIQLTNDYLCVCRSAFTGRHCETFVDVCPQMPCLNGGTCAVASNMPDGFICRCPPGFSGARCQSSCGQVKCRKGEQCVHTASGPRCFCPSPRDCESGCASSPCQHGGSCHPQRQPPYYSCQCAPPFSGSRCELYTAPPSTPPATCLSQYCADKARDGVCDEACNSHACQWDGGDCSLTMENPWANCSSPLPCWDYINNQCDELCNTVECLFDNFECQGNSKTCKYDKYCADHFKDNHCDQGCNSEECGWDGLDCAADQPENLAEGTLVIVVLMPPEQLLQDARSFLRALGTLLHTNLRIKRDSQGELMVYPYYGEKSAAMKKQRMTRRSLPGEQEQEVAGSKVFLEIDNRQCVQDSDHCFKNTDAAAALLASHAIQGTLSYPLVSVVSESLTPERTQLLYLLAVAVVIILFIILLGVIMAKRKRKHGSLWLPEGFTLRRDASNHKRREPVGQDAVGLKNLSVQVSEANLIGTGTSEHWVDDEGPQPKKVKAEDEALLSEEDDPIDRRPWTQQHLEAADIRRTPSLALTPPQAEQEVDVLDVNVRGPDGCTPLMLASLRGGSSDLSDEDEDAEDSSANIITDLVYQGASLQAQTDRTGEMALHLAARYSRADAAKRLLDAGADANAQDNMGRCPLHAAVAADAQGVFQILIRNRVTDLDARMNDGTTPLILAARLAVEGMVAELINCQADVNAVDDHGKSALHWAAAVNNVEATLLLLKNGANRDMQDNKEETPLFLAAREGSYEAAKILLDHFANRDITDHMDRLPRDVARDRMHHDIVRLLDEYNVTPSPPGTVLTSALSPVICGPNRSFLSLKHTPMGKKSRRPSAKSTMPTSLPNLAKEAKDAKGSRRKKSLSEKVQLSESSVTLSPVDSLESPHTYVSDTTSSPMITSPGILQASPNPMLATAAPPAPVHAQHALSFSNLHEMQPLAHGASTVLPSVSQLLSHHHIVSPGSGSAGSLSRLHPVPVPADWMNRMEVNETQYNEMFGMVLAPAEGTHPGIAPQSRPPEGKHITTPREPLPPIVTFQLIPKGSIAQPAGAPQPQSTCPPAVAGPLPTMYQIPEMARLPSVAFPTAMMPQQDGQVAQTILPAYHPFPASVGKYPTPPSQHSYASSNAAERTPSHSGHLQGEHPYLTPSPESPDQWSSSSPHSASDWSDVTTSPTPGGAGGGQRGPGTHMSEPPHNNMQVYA
SMILES,composite z-score [1],composite z-score [2],composite z-score [3],composite z-score [4],composite z-score [5],composite z-score [6],composite z-score [7],z-score [8],composite z-score [9],composite z-score [10]
COC(=O)[C@@H]1CC[C@H](C)[C@@H](c2ccc(C)cc2)N1C(=O)c1ccc(C=NOC[C@@H](O)COCc2ccco2)cc1,0.852,0.239,-0.226,-0.58,-1.83,-0.96,-1.04,0.495 (inactive),-0.72,-0.137
C[C@@H](c1ccccc1)N1C(=O)[C@H]2[C@H]3[C@H](O)C=CC(=O)[C@@H]3CC[C@H]2C1=O,-0.663,0.0994,-0.218,0.277,0.348,0.185,0.609,-0.608 (inactive),0.123,-0.0738
CCc1cc2c(nc1CC)CCN(CCC(C)=NOC[C@@H](O)COCc1ccco1)C2,0.394,2.81,-0.105,0.0103,0.95,-0.38,1.36,1.16 (inactive),2.06,0.382
CC(C)(C)N1C(=O)[C@H]2[C@H]3[C@H](O)[C@H](O)CC(=NOCc4ccccc4)[C@@H]3CC[C@H]2C1=O,-0.0757,0.581,-0.0963,0.805,1.49,0.583,1.13,-1.4 (inactive),0.503,-0.15
COc1ccc(O[C@H]2C=C[C@@H](c3ccccc3)O[C@@H]2COC(=O)N2CCCCC2)cc1,-0.0055,0.38,-0.0493,-0.479,-0.701,-0.578,-0.77,-0.216 (inactive),-0.0007,-0.171
NC(=O)NCC#Cc1ccc2c(c1)[C@]1(C(=O)N2)[C@H](c2ccc(O)cc2)N2[C@H](c3ccccc3)[C@H](c3ccccc3)OC(=O)[C@H]2[C@@H]1C(=O)N1CCCCCCC1,2.38,-0.206,0.242,0.122,0.617,0.467,0.839,-1.21 (inactive),2.31,0.257
O=C1[C@H]2[C@H]3[C@H](O)[C@H](O)CC(=NO[C@@H]4O[C@H](CO)[C@@H](O)[C@H](O)[C@H]4O)[C@@H]3CC[C@H]2C(=O)N1c1ccc(F)cc1F,-0.383,1.17,-0.125,0.442,0.482,-0.141,0.386,1.06 (inactive),0.0076,0.2
COc1ccc(O[C@H]2C=C[C@@H](c3ccccc3)O[C@@H]2COC(=O)CCC(C)=NOC[C@@H](C)[C@H](OCc2ccccc2)C(C)C)cc1,-0.404,-0.48,-0.171,-0.14,-1.1,-1.09,-1.02,0.696 (inactive),-0.504,-0.184
CC(C)=NOCc1ccc(-c2cc(-c3ccccc3)no2)cc1,-0.474,-0.191,-0.0788,0.241,0.29,-0.225,0.123,-0.172 (inactive),0.0003,-0.0296
CO[C@@H]1COC(=O)CCC[C@@H](C)[C@H](OC)COC(=O)CCC[C@H]1C,-0.298,0.743,-0.0982,0.219,0.633,-0.63,0.176,0.462 (inactive),0.561,0.369
CC(C)(C)N1CC=CC23O[C@@H]4C=CCCOC(=O)C4[C@H]2C(=O)N(CCCCCO)[C@@H]3C1=O (stereo not given in full),-0.0873,1.48,-0.183,0.448,0.366,-0.0196,1.28,-0.85 (inactive),-0.443,0.0156
COC(=O)CC=C[C@@H](C)[C@H](OC)c1ccccc1Br,-0.297,1.46,-0.0514,0.178,0.119,-0.171,-0.26,1.08 (inactive),-0.155,0.275
COCC(=C=CC[C@@H](O)c1ccccc1OCCO)CCO,-0.181,0.44,0.0201,0.492,0.375,0.19,1.27,0.0373 (inactive),0.175,-0.0618
CCOC(=O)[C@H](Cc1ccccc1)NC(=O)CCC1CC(OC(=O)NCc2ccc3c(c2)OCO3)CC2(CCCC(COC(=O)NCC3CCCCC3)O2)O1 (stereo not given in full),-0.632,0.247,-0.0775,0.256,1.19,0.306,1.04,1.2 (inactive),1.27,-0.0994
[N-]=[N+]=NCc1ccccc1C[C@]1(C(=O)NCc2ccccc2)N=C(c2ccc(OCCCO)cc2)O[C@H]1c1ccccc1N=[N+]=[N-],0.741,-0.0741,-0.0231,1.13,1.22,0.799,1.01,-1.34 (inactive),1.16,0.295
CCCC[C@H]1OB(O)C[C@H]2C1=C(C)C[C@H]1C(=O)N(C)C(=O)[C@H]12,-0.626,0.441,-0.0562,0.719,1.09,0.053,0.938,-0.252 (inactive),0.349,-0.156
CO[C@@H]1COC(=O)CCC[C@@H](C)[C@H](OC)COC(=O)[C@H](Cc2ccccc2)NC(=O)CC=C[C@H]1C,-0.0731,1.42,-0.186,-0.904,-1.13,-0.87,-1.25,0.0446 (inactive),-0.104,-0.134
